Experiment [1] in a line: growth inhibition of DIPG glioma cells, dose response, cell-based, SU-DIPG-XIII, MIPE4.0, CellTiter-Glo, qHTS (AID 1347061; cut-off not given, nearly all actives have AC50 up to about 37 µM;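 note: cells exposed to compound for 48 hours before readout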). The conditions noted are these: SU-DIPG-XIII viability, CellTiter-Glo ATP luminescence.
Experiment [2] can be described thus: growth inhibition of DIPG glioma cells, dose response, cell-based, SU-DIPG-XIII, MIPE5.0, CellTiter-Glo, qHTS (AID 1347064; cut-off not given, nearly all actives have AC50 up to about 23 µM;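 for AC50: cells exposed to compound for 48 hours before the viability read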). The conditions noted are these: SU-DIPG-XIII viability, CellTiter-Glo ATP luminescence. (Cellular ATP, detected with luciferase, serves as a proxy for viable cell number.)
Experiment [3] is described as follows: SU-DIPG-VI glioma cell viability, MIPE4.0 library, CellTiter-Glo luminescence, qHTS (AID 1347066).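 Note: cells exposed to compound for 48 hours before readout.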 The following applies: CellTiter-Glo ATP luminescence.
Experiment [4] can be described thus: SU-DIPG-XXV glioma cell viability, MIPE5.0 library, qHTS (AID 1347068; cut-off not given, nearly all actives have IC50 up to about 30 µM;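 for IC50: cells exposed to compound for 48 hours before viability readout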). On the technique in general: In qHTS, concentration-response curves come from the screen itself.
The nature of experiment [5]: viability loss in pontine glioma line – cell-based, SU-DIPG-XXV, MIPE5.0, CellTiter-Glo, qHTS, dose response (AID 1347065; cut-off not given, nearly all actives have AC50 up to about 26 µM;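 note: cells exposed to compound for 48 hours before ATP readout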). The conditions noted are these: CellTiter-Glo ATP luminescence.
A short description of experiment [6]: JHH-DIPG-1 glioma cell viability, MIPE5.0 library, CellTiter-Glo luminescence, qHTS (AID 1347067; cut-off not given, nearly all actives have AC50 up to about 26 µM;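 note: cells exposed to compound for 48 hours before readout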). The following applies: JHH-DIPG-1 glioma viability, CellTiter-Glo ATP luminescence.
Experiment [7] can be described thus: growth inhibition of DIPG glioma cells, dose response, cell-based, JHH-DIPG-1, MIPE4.0, CellTiter-Glo, qHTS (AID 1347062; cut-off not given, nearly all actives have AC50 up to about 27 µM;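 for AC50: cells exposed to compound for two days before readout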). The following applies: JHH-DIPG-1 viability, CellTiter-Glo ATP luminescence.
Experiment [8] is described as follows: growth inhibition of DIPG glioma cells, dose response, cell-based, SU-DIPG-IV, MIPE4.0, CellTiter-Glo, qHTS (AID 1347063).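 Note: compound exposure lasted 48 hours before the viability readout.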 The conditions noted are these: SU-DIPG-IV viability, CellTiter-Glo ATP luminescence.
Experiment [9] in a line: sensitizers of A549 cells to miR-34 induction, primary screen, imaging, A549 dox-inducible miR-34, nuclei and caspase counts (AID 1347080;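 active = compounds whose cell count with miR-34 switched on is under 0.7 times the count with it off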). The following applies: A549 miR-34 inducible, Hoechst nuclei count, 48 h.
Experiment [10] in a line: survival rescue of mitochondrial mutant cells in low glucose, primary screen, MELAS cybrids, Rieske KO mouse fibroblasts, CellTiter-Glo (AID 1508586;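 active = mean z-score across replicates of 1.96 or higher in either the MELAS or the Rieske mutant cell line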;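 note: z relative to plate mean and SD of compound and empty wells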).
Where [11] appears, read: measured here: relative caspase fold change +Dox/-Dox.
The mark [12] stands for this setting: measured here: total cells with miR-34 induction, stronger effect = lower value.
The mark [13] stands for this setting: measured here: total cells without miR-34 induction.
The mark [14] stands for this setting: MELAS cybrid survival, CellTiter-Glo 48 h, stronger effect = higher value.
Setting [15] is: Rieske KO mouse fibroblast survival, CellTiter-Glo 72 h.
The mark [16] stands for this setting: stronger effect = lower value, cell number ratio, induced over uninduced.

Consider 21 compounds from PubChem BioAssay.

Inconclusive results are not listed. The source made the active and inactive calls. Unless noted, no cut-off is given here; in the data, nearly all actives have AC50 up to about 30 µM.

By AC50 is commonly meant the midpoint of the concentration-response curve, whichever way the signal moves. `CC(C)(O)C(=O)Nc1ccc([N+](=O)[O-])c(C(F)(F)F)c1`: the AC50 in experiment [1] was 11.8 µM (active). In addition, the result in experiment [2], in [3] and in [4] was inactive.
For `CCOC(=O)Nc1ccc(NCc2ccc(F)cc2)cc1N`, the result in experiment [1], in experiment [2], in experiment [5], in [3], in [6] and in [4] was inactive.
On to `CC(C)N(CCNC(=O)CN1CCCC1=O)C(C)C`, for which the result in experiment [1], in [7], in experiment [8] and in experiment [3] was inactive. The fold change is 0.88 (inactive) in experiment [9] (stronger effect = lower value) and 0.862 in experiment [9] (setting [11]). The cell count was 9340 in experiment [9] (setting [12]) and 10600 in experiment [9] (setting [13]). Besides, the z-score was -0.352 (inactive) in [10] (setting [14]) and 0.7 in [10] (setting [15]).
As to `CNC(=O)c1ccc(N2C(=S)N(c3ccc(C#N)c(C(F)(F)F)c3)C(=O)C23CCC3)cc1F`, the compound was classed as inactive in experiment [1], in [3] and in [4]. Besides, the AC50 in [7] is 10.5 µM (active); in [8], 9.35 µM (active).
As to `O=C(N[C@@H](COc1ccc2[nH]c(=O)[nH]c2c1)c1ccccc1)c1cccn(Cc2ccc(F)c(F)c2)c1=O`, the compound was classed as inactive in experiment [1], in experiment [2] and in experiment [4]. Moreover, the AC50 in experiment [5] was 18.6 µM (active); in experiment [6], 16.6 µM (active).
Take `COc1ccc(CC2NCCc3cc(OC)c(OC)cc32)cc1OC` (stereo not given): the compound was called inactive in [1], in experiment [8] and in experiment [3]. Besides, the figures for the fold change in experiment [9] (setting [16]) and in [9] (setting [11]) were 0.988 (inactive) and 0.746, respectively. Further, the cell count in experiment [9] (setting [12]) worked out at 9220; in experiment [9] (setting [13]), 9330. Besides, the z-score in experiment [10] (setting [14]) was -0.321 (inactive); in experiment [10] (setting [15]) it was 0.618.
As for `CCNC(=O)C[C@@H]1N=C(c2ccc(Cl)cc2)c2cc(OC)ccc2-n2c(C)nnc21`, in experiment [7], the AC50 was 7.43 µM (active). The call in [3], in experiment [6] and in experiment [4] was inactive.
Consider `CC(C)(C)[C@]1(O)C[C@@H]2OC(=O)C[C@@]23C(=O)O[C@@H]2OC(=O)[C@H](O)C213` (stereo not given in full), for which the compound was called inactive in experiment [1], in experiment [7], in [8] and in [3].
Consider `CCC(=O)OC1CCC2C3CCC4=CC(=O)CC[C@@]4(C)C3CC[C@]12C` (stereo not given in full), for which the compound was called inactive in experiment [7], in experiment [8] and in experiment [3].
One may read the IC50 as the concentration at which inhibition is half-maximal. `CO/C1=C/C(C)=C\[C@@H](C)[C@@H](O)[C@@H](C)C/C(C)=C\C=C/[C@H](OC)[C@@H]([C@@H](C)[C@@H](O)[C@H](C)[C@@]2(O)C[C@@H](O)[C@H](C)[C@@H](C(C)C)O2)OC1=O`: the AC50 is 11.8 µM (active) in experiment [7]; 9.35 µM (active) in [8]; 0.393 µM (active) in experiment [5]; 3.72 µM (active) in experiment [3]; 9.86 µM (active) in experiment [6]. The IC50 in [4] was 0.0494 µM (active).
`C1=C2CCCN[C@H]2[C@@H]2C[C@H]1[C@H]1CCCCN1C2`: the outcome in experiment [1], in [7], in experiment [8] and in [3] was inactive. In addition, the figures for the fold change in [9] (setting [16]) and in [9] (setting [11]) were 0.948 (inactive) and 1.03, respectively. The figures for the cell count in experiment [9] (setting [12]) and in [9] (setting [13]) were 10000 and 10600, respectively. The z-score in experiment [10] (setting [14]) was -0.38 (inactive); in [10] (setting [15]), 0.546.
On to `COc1cccc2c1[C@]13CCN(CC4CC4)[C@H](C2)[C@]1(OC)CCC(=O)C3`, for which the call in experiment [1], in [7] and in experiment [3] was inactive.
`C[C@](O)(COc1ccc(C#N)cc1)C(=O)Nc1ccc(C#N)c(C(F)(F)F)c1`: the call in experiment [7], in experiment [8], in experiment [2], in [5], in [3] and in experiment [4] was inactive. Besides, the fold change is 0.889 (inactive) in [9] (stronger effect = lower value) and 1.23 in [9] (setting [11]). Besides, the cell count in experiment [9] (setting [12]) stood at 6840; in [9] (setting [13]), 7700. For the same compound, the z-score in [10] (setting [14]) was -0.434 (inactive); in [10] (setting [15]), 0.535.
Consider `C[C@@]12OC(=O)[C@]1([C@@H](O)[C@@H]1C=CCCC1)NC(=O)[C@@H]2CCCl`, for which the AC50 in experiment [1] was 0.59 µM (active); in [7] it was 0.0418 µM (active); in [8], 0.00935 µM (active); in experiment [2] it was 0.0148 µM (active); in experiment [5], 0.0186 µM (active); in experiment [3] it was 0.0235 µM (active). Further, the AC50 in [6] was 0.0295 µM (active).
`CN1CCN(c2ccc([N+](=O)[O-])c3no[n+]([O-])c23)CC1`: the AC50 is 23.5 µM (active) in experiment [7]; 16.6 µM (active) in experiment [8]; 16.6 µM (active) in experiment [2]; 18.6 µM (active) in experiment [5]; 23.5 µM (active) in [6]. The result in experiment [4] was inactive.
On to `COC1(CS(=O)c2ccccc2)CCN(CCc2c[nH]c3ccc(F)cc23)CC1` (stereo not given), for which the compound was called inactive in [1], in experiment [7], in experiment [8], in experiment [2], in experiment [3] and in experiment [6]. In addition, the call in [4] was inactive.
With `COc1ccc(S(=O)(=O)N(CCO)c2ccccc2CN(C)C/C=C/c2ccc(Cl)cc2)cc1`, the results for the fold change in experiment [9] (setting [16]) and in [9] (setting [11]) were 1.03 (inactive) and 1.21, respectively. In addition, the cell count in [9] (setting [12]) is 5240; in [9] (setting [13]), 5100.
With `C/C1=C/C(=O)O[C@@H]2C[C@@H](CC[C@H](C)/C=C\CC1)O[C@@](O)([C@@H]1CSC(=O)N1)C2`, the fold change in experiment [9] (stronger effect = lower value) was 1.2 (inactive); in experiment [9] (setting [11]), 0.63. The cell count in experiment [9] (setting [12]) was found to be 1070; in experiment [9] (setting [13]), 888.
Turning to `Cc1sc2c(c1C)C(c1ccc(Cl)cc1)=NC(CC(N)=O)c1nnc(C)n1-2` (stereo not given), the compound was called inactive in experiment [6] and in [4]. For the same compound, the results for the fold change in experiment [9] (setting [16]) and in experiment [9] (setting [11]) were 0.978 (inactive) and 0.427, respectively. Moreover, the figures for the cell count in experiment [9] (setting [12]) and in experiment [9] (setting [13]) were 5420 and 5540, respectively. Also, the z-score was 0.425 (inactive) in [10] (setting [14]) and -3.88 in experiment [10] (setting [15]).
Regarding `C[C@@]1(CO)[C@H](O)CC[C@@]2(C)[C@H]1CC[C@H]1C[C@@H]3C[C@@]12CC[C@]3(O)CO`, the fold change in experiment [9] (stronger effect = lower value) was 1.03 (inactive); in experiment [9] (setting [11]), 0.966. Further, the cell count in [9] (setting [12]) came out at 2420; in [9] (setting [13]) it was 2350.
As to `CCCCC/C=C\C/C=C\C/C=C\C/C=C\CCCC(=O)NCc1ccoc1`, the fold change in [9] (setting [16]) is 0.985 (inactive); in experiment [9] (setting [11]), 1.68. For the same compound, the cell count in experiment [9] (setting [12]) is 5700; in experiment [9] (setting [13]) it was 5790.
